# Data reported in PubChem BioAssay AID1321 (The Scripps Research Institute Molecular Screening Center, 2008).
# About 2,600 (1.2%) of roughly 220,000 compounds were called active.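 Rule for the calls: active = activation above the mean of all tested compounds plus 3 SD, set per screening run (cut at about 8.8% in these data); inactive = the rest.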 The full list was thinned out, with actives kept by preference.
# Biological target: Wee1-like protein kinase (Homo sapiens) (UniProt P30291)
# Assay: compounds stabilizing Wee1-luciferase fusion – cell-based, HeLa, Wee1K328M-luciferase, luminescence, primary screen (AID 1321);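 note: cells exposed to compound for 20 h before luminescence read; 0% = DMSO alone and 100% = MG132 at 30 µM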
# Details: HeLa Luc-Wee1K328M stability, at 5 µM, active compounds read high, 100% = proteasome inhibitor MG132 effect
row,SMILES,reporter increase
1,COC(=O)C1=C(N)Oc2cc(C)[nH]c(=O)c2C1c1ccc(Cl)cc1 (centres undefined),-0.92% (inactive)
2,COc1ccccc1N1CCN(C(=O)CSc2ncnc3c2cnn3-c2ccc(C)c(C)c2)CC1,3.89% (inactive)
3,Cc1cccc(OCC(=O)NC(=S)Nc2ccccc2N2CCOCC2)c1,0.28% (inactive)
4,COc1ccccc1NC(=O)c1ccc(C)s1,-0.54% (inactive)
5,CC(C)Oc1ccc(C(=O)Nc2cc(=O)n(C)c(=O)n2C)cc1,11% (active)
6,COc1ccc(CNC(=O)CCC(=O)Nc2nnc(C(C)C)s2)cc1,0.8% (inactive)
7,Cn1nc(C(C)(C)C)c(NC(=O)c2sccc2Cl)c1C(C)(C)C,1.43% (inactive)
8,Cc1nn(-c2ccccc2)c(=O)c2noc(C)c12,3.18% (inactive)
9,O=C(Nc1ccccc1)Nc1nc2ccccc2s1,12.1% (active)
10,CCCC(=O)n1nc(-c2ccccc2)nc1N,-0.53% (inactive)
11,CCCC(=O)Nc1nc2ccc(NC(=O)c3c(F)c(F)c(OC)c(F)c3F)cc2s1,10.8% (active)
12,CCOc1ccc(OCC)c(NC(=O)C2CCN(S(=O)(=O)c3c(C)noc3C)CC2)c1,11.6% (active)
13,Cc1nc(N2CCCCC2)sc1C=O,-0.49% (inactive)
14,O=C1/C(=C/c2cccs2)SC(=S)N1C1CCS(=O)(=O)C1 (centres undefined),2.22% (inactive)
15,O=C(O)Cc1sc(-c2ccc(C(=O)O)cc2)nc1-c1ccccc1,2% (inactive)
16,COc1ccc(Nc2cc(Cl)ccc2C(=O)O)cn1,2.84% (inactive)
17,COc1ccc(O)c(C(=O)c2cnc3c(c2)c(-c2ccc(F)cc2)c(C#N)c(=O)n3C)c1,9.71% (active)
18,O=C(NNc1ccccn1)c1ccc(Cl)nc1,-1.7% (inactive)
19,O=C(COc1ccccc1)N1CCN=C1SCc1cccc(F)c1,-0.6% (inactive)
20,C=CCOc1ccc(Cl)cc1CNCCCN1CCOCC1,-1.69% (inactive)
21,O=C(/C=C/Nc1ccc(S(=O)(=O)Nc2cnc3ccccc3n2)cc1)c1cccnc1,-0.5% (inactive)
22,Nc1nc(O)c(CC(=O)O)s1,-1.29% (inactive)
23,O=C1CC2(CC(c3ccc(Cl)cc3)=NO2)C(=O)N1c1ccccc1 (centres undefined),0.07% (inactive)
24,Cc1c(S(=O)(=O)NCc2ccccc2)c(=O)n(C)c(=O)n1C,-0.22% (inactive)
25,CCN(CC)CCn1c(N)c(S(=O)(=O)c2ccccc2)c2nc3ccccc3nc21,12.4% (active)

row,SMILES,reporter increase
1,Cc1cc(C)cc(NS(=O)(=O)c2ccc(F)cc2)c1,-2.79% (inactive)
2,CCCc1nc(-c2cc3cc(C)ccc3[nH]c2=O)no1,-2.96% (inactive)
3,CCC(=O)/C=C1\Sc2ccccc2N1CC,-1.98% (inactive)
4,Cn1nccc1NS(=O)(=O)c1ccc(F)cc1,0.03% (inactive)
5,CN1CCN(CC(=O)Nc2sc3c(c2C#N)CCC(C(C)(C)C)C3)CC1 (centres undefined),16.5% (active)
6,CCn1c(C(C)NC(=O)c2ccc(C)cc2)n[nH]c1=S (centres undefined),-0.98% (inactive)
7,COc1cc2[nH]c(=S)n(Cc3ccc(C)o3)c(=O)c2cc1OC,3.12% (inactive)
8,CCOC(=O)COc1ccc([N+](=O)[O-])cc1,-1.98% (inactive)
9,CC1CCC(NC(=O)c2ccc(N3CCCC3=O)cc2)CC1 (centres undefined),0.06% (inactive)
10,COc1ccc2nc(Nc3nc4cc5c(cc4s3)OCCO5)sc2c1,0.78% (inactive)
11,CC(=O)c1cc(C#N)c(SCC(=O)Nc2nccs2)nc1C,8.83% (active)
12,COc1ccc([N+](=O)[O-])cc1N(CC(O)CN(CC(C)C)CC(C)C)S(=O)(=O)c1ccc(C)cc1 (centres undefined),-0.64% (inactive)
13,CCn1c(SCC(=O)N/N=C/c2ccccc2OCC(=O)O)nnc1-c1ccc(C(C)(C)C)cc1,0.66% (inactive)
14,CC(C)(C)c1cc(P(=O)(c2ccccc2)c2ccccc2)ccc1O,0.95% (inactive)
15,O=C(Cc1ccccc1)Nc1cccc(C(=O)N/N=C/c2ccco2)c1,-1.22% (inactive)
16,CCOC(=O)C1CCN(C(=O)Nc2ccc(C)c(Cl)c2)CC1,3.42% (inactive)
17,O=C(NCc1csc(-c2cccs2)n1)C1CC1,-1.28% (inactive)
18,COc1ccc2nc(Nc3nc4ccc(NC(C)=O)cc4s3)sc2c1,10.4% (active)
19,CN(c1cccc(NC(=O)Nc2ccc(Cl)cc2)c1)S(C)(=O)=O,4.1% (inactive)
20,COc1cccc2sc(NNC(=O)c3nc4ccccc4s3)nc12,1.43% (inactive)
21,Cc1c(Br)c([N+](=O)[O-])nn1CC(=O)N1CCN(Cc2ccccc2)CC1,9.26% (active)
22,COc1ccc(/C(C)=N/N2CCOCC2)c(O)c1,3.27% (inactive)
23,Cc1cc(C(F)(F)F)c(C#N)c(SCC(=O)NC2CC2)n1,-3.28% (inactive)
24,Oc1ccccc1/C=N/n1c(-c2cccs2)n[nH]c1=S,-3.64% (inactive)
25,C=CCN(C(=O)Nc1ccc2c(c1)nc(C)n2C)c1ccccc1,-1.11% (inactive)

row,SMILES,reporter increase
1,Cc1ccc(C(=O)NCC(=O)OCC(=O)Nc2cccc(S(=O)(=O)N3CCCC3)c2)cc1C,0.09% (inactive)
2,O=S(=O)(NCc1cccnc1)c1ccc(Br)s1,3.49% (inactive)
3,CCCCC(CC)CNC(=O)CCCCn1c(=O)[nH]c2ccsc2c1=O (centres undefined),20% (active)
4,O=C(O)c1cccc2c1C(=O)N(C1CCCCC1)C2,-0.13% (inactive)
5,CC(=O)Nc1ccc(/C=C/C(=O)c2ccccc2)cc1,1.71% (inactive)
6,COc1ccc(NC(=O)C2=C(C)NC(=O)NC2c2ccccc2[N+](=O)[O-])cc1 (centres undefined),0.32% (inactive)
7,Cc1ccc(C(=O)Nc2nc(N)n(-c3ccccc3)n2)cc1,-0.93% (inactive)
8,CCOc1cc(NC(=O)c2ccccn2)c(OCC)cc1NC(=O)c1ccc(OC)cc1,-0.73% (inactive)
9,O=C(NC(=S)Nc1cccc2c(O)cccc12)c1cccc(Br)c1,-1.09% (inactive)
10,COc1ccc(N=Nc2ccc(O)c(P(=O)(c3ccccc3)c3ccccc3)c2)cc1,2.24% (inactive)
11,O=C(Cc1nc2ccccc2[nH]c1=O)c1ccc(Cl)cc1,3.48% (inactive)
12,O=C(O)c1ccc(/C=N/NC(=O)c2ccc(Br)cc2)cc1,0.91% (inactive)
13,COC(=O)Cn1c(O)c(N=NC(=O)OC)c2ccccc21,-1.42% (inactive)
14,CC(=O)Nc1ccc(OCC(=O)NCc2ccc(C)cc2)cc1,-0.21% (inactive)
15,Cc1ccc(N2C(=O)CC(N3CCSCC3)C2=O)c(C)c1 (centres undefined),-2.9% (inactive)
16,Cn1c(SCC(=O)Nc2ccc(Cl)cc2)nc(O)cc1=O,-2.26% (inactive)
17,CN(C)CCCCCN(C)Cc1cc2ccccc2o1,9.64% (active)
18,O=C(N/N=C/c1ccc(OCC2COCCO2)cc1)c1ccc(Br)cc1 (centres undefined),10.9% (active)
19,CCOC(=O)CN(C(=O)COc1nc(C)cc(C)c1C#N)c1ccc(Cl)cc1,-2.18% (inactive)
20,Cn1c(SCC(=O)N/N=C/c2ccc(O)c(O)c2)nc2ccccc21,3.18% (inactive)
21,Cc1ccc2c(Cl)c(C(=O)Nc3nn[nH]n3)sc2c1,-0.87% (inactive)
22,CS(=O)(=O)c1sc(C(=O)NC(=S)Nc2ccc(OC(F)(F)F)cc2)c2c1C=CCC2,3.21% (inactive)
23,CCC(=O)Nc1ccc(C(=O)Nc2cccc(OC)c2)cc1,0.16% (inactive)
24,Cc1nc(-c2nnc(SCC(=O)Nc3cc(C(F)(F)F)cc(C(F)(F)F)c3)n2C)cs1,2.29% (inactive)
25,COCCN(Cc1cc2cc3c(cc2nc1Cl)OCO3)C(=O)c1cccc(C)c1,-2.99% (inactive)

row,SMILES,reporter increase
1,O=C(CSc1ccccc1F)NC1CCS(=O)(=O)C1 (centres undefined),12.3% (active)
2,NS(=O)(=O)c1ccc(NC(=O)COC(=O)c2ccc(Cl)nc2)cc1,-1.21% (inactive)
3,Cc1ccc(S(=O)(=O)/N=C(/Nc2ccc3[nH]c(=O)[nH]c3c2)c2ccccc2)cc1,-1.22% (inactive)
4,Cn1ncc(Br)c1C(=O)NCc1cccs1,20.9% (active)
5,CC(CNS(=O)(=O)c1ccc(Br)cc1)CN(C)C (centres undefined),-0.62% (inactive)
6,O=S(=O)(Nc1ncccn1)c1ccc(NS(=O)(=O)c2cccc(Cl)c2Cl)cc1,9.1% (active)
7,Cn1c(NC(=O)c2ccc3c(c2)OCO3)cc(=O)n(C)c1=O,-1.07% (inactive)
8,CCOc1ccc(CN(Cc2ccco2)S(=O)(=O)c2ccc(-n3cnnn3)c(OC)c2)cc1,1.7% (inactive)
9,NNC(=O)C1CCCn2c1nc1sc3c(c1c2=O)CCCC3 (centres undefined),-0.79% (inactive)
10,O=C(CSc1nnc(-c2cccs2)n1-c1ccccc1)N1CCN(C(=O)c2ccco2)CC1,-2.17% (inactive)
11,Nc1nc(NC(=O)/C=C/c2ccc(F)cc2)nn1-c1ccccc1,-3.61% (inactive)
12,CC(CN1CCOCC1)c1ccccc1 (centres undefined),11.8% (active)
13,CCC1=NN2C(=N)/C(=C/c3cc(C)n(-c4ccccc4)c3C)C(=O)N=C2S1,4.73% (inactive)
14,N#Cc1ccccc1Sc1ccccc1C(=O)OCC(=O)NC1CCCCC1,2.45% (inactive)
15,CC#CC[N+](C)(C)CCCCCC,3.56% (inactive)
16,COc1ccc(CCNC(=O)C(=O)Nc2ccc3nc4n(c(=O)c3c2)CCCCC4)cc1OC,1.04% (inactive)
17,CC(=O)N(CCCN(C)C)c1nc2ccc(C)cc2s1,1.87% (inactive)
18,CSc1nc2sc3c(c2c(=O)[nH]1)CCc1ccccc1-3,-0.01% (inactive)
19,CCc1ccc2oc(-c3ccc(N)cc3)nc2c1,18.6% (active)
20,N#Cc1ccc(Oc2ccc(C(F)(F)F)cc2NC(=O)c2ccc(F)cc2)cc1,2.35% (inactive)
21,Cn1cc(S(=O)(=O)NC(c2ccccc2)c2ccccc2)c(=O)n(C)c1=O,-2.84% (inactive)
22,O=C(N/N=C/c1ccc([N+](=O)[O-])cc1)C(=O)N1CCCC1,9.76% (active)
23,Nc1c(-c2ccc(F)cc2)cnc2ncnn12,-2.59% (inactive)
24,CC(=O)N1CCC(N(C(=O)Nc2ccc(Cl)cc2)C(C)C)CC1,-1.37% (inactive)
